# Experiments:
# Conditions in all cases: concentration: 1 μM, replicates: in singlicate; n = 1
# [1] = system: T1, PRKR
# T1 construct: gene EIF2AK2
# [2] = system: PRKX
# [3] = system: PRP4
# [4] = system: T2, PYK2
# T2 construct: gene PTK2B
# [5] = system: QSK
# [6] = system: RAF1
# [7] = system: RET
# [8] = system: RIOK1
# [9] = system: RIOK2
# [10] = system: RIOK3
# [11] = system: RIPK1
# [12] = system: RIPK2
# [13] = system: RIPK4
# [14] = system: RIPK5
# [15] = system: ROCK1
# [16] = system: ROCK2
# [17] = system: ROS1
# [18] = system: RPS6KA4(Kin.Dom.1-N-terminal)
# [19] = system: RPS6KA4(Kin.Dom.2-C-terminal)
# [20] = system: RPS6KA5(Kin.Dom.1-N-terminal)
# 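Also: KINOMEscan kinase panel screen.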
SMILES,%Inh [1] [%],%Inh [2] [%],%Inh [3] [%],%Inh [4] [%],%Inh [5] [%],%Inh [6] [%],%Inh [7] [%],%Inh [8] [%],%Inh [9] [%],%Inh [10] [%],%Inh [11] [%],%Inh [12] [%],%Inh [13] [%],%Inh [14] [%],%Inh [15] [%],%Inh [16] [%],%Inh [17] [%],%Inh [18] [%],%Inh [19] [%],%Inh [20] [%]
COc1ccc(NC(=O)Nc2ccc(C)c(-c3ccc(C(=O)Nc4ccncc4)cc3)c2)cc1 [GSK1398475],0,10,19,3,0,50,0,31,0,8,16,2,1,0,0,0,0,0,0,0
Fc1cccc(COc2ccc(Nc3ncnc4nn5ccccc5c34)cc2Cl)c1 [GW689066],0,2,0,0,0,4,0,20,0,0,0,0,0,0,40,33,1,17,0,0
CCc1nc(-c2cccc(N(C)S(=O)(=O)c3ccccc3)c2)c(-c2ccnc(Nc3ccc(N4CCN(C(C)=O)CC4)nc3)n2)s1 [GSK1645895],17,23,16,0,1,18,0,17,5,15,0,90,18,10,0,0,0,0,0,0
Cc1ccc(C)c(NC(=O)NCCNc2ccnc(Nc3ccc(F)cc3)n2)c1 [GSK1379878],0,0,48,7,0,42,3,36,0,37,4,0,0,9,7,0,16,0,0,0
CCc1nc(-c2cccc(C)c2)c(-c2ccnc(NC(=O)c3ccccc3)c2)s1,0,0,10,11,0,22,0,14,8,4,0,52,42,0,35,0,0,0,8,3
Clc1ccc(-c2cc(-c3c[nH]nc3-c3ccccn3)ccn2)cc1 [GW681251],11,12,9,0,0,4,27,19,2,0,0,37,0,0,0,12,0,2,0,6
FC(F)(F)c1cc(Nc2nccc(-c3c(-c4ccc(Cl)cc4)nn4ncccc34)n2)ccc1Cl [GW829351],26,0,14,0,0,1,0,0,0,0,0,6,0,0,50,0,0,0,0,0
FC(F)(F)c1ccc(-c2cc(-c3c[nH]nc3-c3ccccn3)ccn2)cc1 [GW599550],8,12,31,0,0,18,14,25,5,25,0,25,2,0,26,15,31,14,0,20
Oc1ccc2ncnc(Nc3ccc(OCc4ccccc4)cc3)c2c1 [GI262866],0,11,26,0,10,18,12,18,4,10,1,100,6,0,0,0,0,8,0,4
CNc1nccc(-c2c(-c3ccc(F)cc3)ncn2C2CCN(C)CC2)n1 [SB-222903],11,0,0,0,0,0,0,0,0,3,3,40,0,2,56,0,0,15,0,0
CCC(CC)(CC)n1cnc2c(N)ncnc21 [SKF-97620],0,0,14,7,27,7,4,21,8,0,0,1,41,25,44,0,0,24,13,14
Cc1cccc(-c2nc(Nc3ccc4[nH]nnc4c3)c3ccccc3n2)n1 [GW867587],0,0,0,0,0,0,0,0,0,0,0,0,0,0,49,0,0,0,0,0
Nc1n[nH]c2nnc(-c3ccccc3)cc12 [SB-517389],0,0,33,0,0,6,88,26,0,0,0,17,17,0,0,0,0,4,38,5
Cn1ccc2ncnc(Oc3ccc(NC(=O)Nc4cccnc4)c(Cl)c3)c21,7,12,20,9,0,0,52,0,53,4,0,3,0,19,1,0,0,0,0,17
Nc1nc(-c2ccc3c(N)n[nH]c3c2)cc(N2CCC[C@@H](C(=O)Nc3ccccc3)C2)n1.O=C(O)C(F)(F)F.O=C(O)C(F)(F)F [GSK2288359],0,71,26,0,0,0,0,79,12,82,10,5,13,3,,61,0,0,0,0
FC(F)(F)c1ccc(-c2nn3ncccc3c2-c2ccnc(Nc3cccc(C(F)(F)F)c3)n2)cc1 [GW828205],0,0,0,1,0,0,0,26,0,25,0,0,0,0,0,0,0,16,0,0
COc1cc2ncnc(Nc3ccc(OCc4ccccc4Br)c(Cl)c3)c2cc1OC.Cl [GI261590],0,0,0,32,0,21,14,29,0,10,0,86,7,0,16,27,4,9,0,0
C[C@H]1CC[C@@H](C(=O)Nc2ccccc2)CN1c1cc(-c2ccc3c(N)n[nH]c3c2)nc(N)n1 [GSK2283293],0,8,2,20,10,6,0,42,8,31,0,0,6,0,9,18,0,6,0,12
CC(=O)Nc1n[nH]c2ncc(-c3ccccc3)cc12 [SB-548492],8,0,1,12,21,0,0,38,17,31,8,0,24,33,3,1,22,9,17,3

# — PMC5540273 (PLoS ONE, 2017)
